Data from PMC5540273 (PLoS ONE, 2017).
Several values for one entry are separate records, joined by “and”; a condition that tells them apart may be missing. Equal entries are not always repeated. Where two headings read alike, the source gives them in different places.

Columns and labels:
[1] = tested on: QSK; details: n = 1
[2] = tested on: RAF1; details: n = 1
[3] = tested on: RET; details: n = 1
[4] = tested on: RIOK1; details: n = 1
[5] = tested on: RIOK2; details: n = 1
[6] = tested on: RIOK3; details: n = 1
[7] = tested on: RIPK1; details: n = 1
[8] = tested on: RIPK2; details: n = 1
[9] = tested on: RIPK4; details: n = 1
[10] = tested on: RIPK5; details: concentration: 1 μM, replicates: in singlicate; n = 1
[11] = concentration: 1 μM, replicates: in singlicate
[12] = concentration: 1 μM,replicates: in singlicate, 1 µM
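Also: KINOMEscan kinase panel screen.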

| Structure (SMILES) | %Inh [1, 11] | %Inh [2, 11] | %Inh [3, 11] | %Inh [4, 11] | %Inh [5, 11] | %Inh [6, 11] | %Inh [7, 11] | %Inh [8, 11] | %Inh [9, 11] | %Inh [10] | %Inh [1, 12] | %Inh [2, 12] | %Inh [3, 12] | %Inh [4, 12] | %Inh [5, 12] | %Inh [6, 12] | %Inh [7, 12] | %Inh [8, 12] | %Inh [9, 12] |
| --- | --- | --- | --- | --- | --- | --- | --- | --- | --- | --- | --- | --- | --- | --- | --- | --- | --- | --- | --- |
| COc1cc(Nc2nccc(N3CCC(NC(=O)Nc4cc(C)ccc4C)C3)n2)cc(OC)c1OC (stereo not shown) [GSK1379762] | 0% | 19% | 25% | 60% | 6% | 34% | 4% | 8% | 18% | 0% | – | – | – | – | – | – | – | – | – |
| COc1ccc(C2=C(Nc3cccc(C(=O)O)c3)C(=O)NC2=O)cc1 [SB-390765] | 27% | 11% | 3% | 13% | 18% | 0% | 0% | 0% | 18% | 31% | – | – | – | – | – | – | – | – | – |
| COC(=O)c1c(-c2ccccc2)c2cc(OC)ccc2c(=O)n1Cc1ccccc1 | 23% | 85% | 17% | 0% | 0% | 0% | 0% | 0% | 4% | 24% | – | – | – | – | – | – | – | – | – |
| Cc1cccc(-c2nc(-c3ccc(S(C)(=O)=O)cc3)sc2-c2ccnc(NCCc3ccccc3)c2)c1 | 0% | 93.4% | 30% | 17% | 15% | 18% | 3% | 6% | 0% | 0% | – | – | – | – | – | – | – | – | – |
| Cc1ccccc1-n1cnc2c(N)ncnc21 [SKF-97510] | 0% | 0% | 17% | 0% | 0% | 0% | 10% | 0% | 0% | 0% | – | – | – | – | – | – | – | – | – |
| COc1ccc2nc(-c3cccc(C)n3)nc(Nc3ccncc3)c2c1 [GSK204919] | 0% | 6% | 18% | 24% | 0% | 16% | 0% | 33% | 5% | 0% | – | – | – | – | – | – | – | – | – |
| CS(=O)(=O)c1ccc(-c2c(-c3ncn[nH]3)sc(N3CCOCC3)c2C#N)cc1 | 0% | 0% | 5% | 0% | 0% | 0% | 6% | 0% | 0% | 18% | – | – | – | – | – | – | – | – | – |
| CC(=O)Nc1nc2cnc(Nc3cc(NC(=O)c4cccc(CCC#N)c4)ccc3C)nc2s1 | 0% | 88% | 51% | 0% | 17% | 10% | 0% | 0% | 0% | 5% | – | – | – | – | – | – | – | – | – |
| COc1ccc(Nc2nccc(NCCNC(=O)Nc3ccccc3F)n2)cc1 [GSK1379901] | 3% | 20% | 17% | 40% | 0% | 39% | 33% | 22% | 11% | 6% | – | – | – | – | – | – | – | – | – |
| CSc1nn2c(=O)cc(N3CCOCC3)nc2n1Cc1cccc(C(F)(F)F)c1C [GSK2363608] | – | – | – | – | – | – | – | – | – | 0% | 55% and 8% | 14% and 11% | 19% and 56% | 37% and 10% | 19% and 5% | 39% and 0% | 26% and 0% | 0% and 14% | 22% and 13% |
| Nc1nc(-c2nccs2)c(-c2ccnc3ccccc23)s1 [GW693542] | 0% | 15% | 37% | 24% | 6% | 38% | 0% | 14% | 5% | 0% | – | – | – | – | – | – | – | – | – |
| Fc1cc(Cl)ccc1Nc1ccnc2cc(-c3ccc(CN4CCCCC4)o3)ccc12 [GW560116] | 29% | 8% | 22% | 12% | 0% | 0% | 8% | 61% | 0% | 0% | – | – | – | – | – | – | – | – | – |
| Fc1cccc(COc2nnc(-c3ccc4c(c3)CCO4)o2)c1 | 7% | 4% | 5% | 9% | 0% | 0% | 0% | 0% | 0% | 15% | – | – | – | – | – | – | – | – | – |
| O=C(Nc1n[nH]c2nc(-c3nccs3)c(Br)cc12)C1CCCC1 [SB-742609] | 0% | 25% | 0% | 2% | 0% | 0% | 0% | 4% | 21% | 1% | – | – | – | – | – | – | – | – | – |
| CN1C(=O)C(Nc2ccc(Cl)c(C(=O)O)c2)=C(c2ccc(Cl)cc2)C1=O [SB-404290] | 40% | 0% | 0% | 0% | 0% | 18% | 0% | 0% | 18% | 17% | – | – | – | – | – | – | – | – | – |
| O=C(Nc1n[nH]c2nc(-c3nccs3)c(Br)cc12)C1CC1 [SB-742251] | 19% | 8% | 12% | 30% | 0% | 29% | 15% | 10% | 17% | 0% | – | – | – | – | – | – | – | – | – |
| Cc1cc(-c2ccc3c(c2)CC[C@@H](N[C@@H](C)c2ccccc2)C3)cnc1N.Cl [GW412617] | 0% | 19% | 0% | 44% | 85% | 32% | 50% | 15% | 13% | 7% | – | – | – | – | – | – | – | – | – |

| Structure (SMILES) | %Inh [1, 11] | %Inh [2, 11] | %Inh [3, 11] | %Inh [4, 11] | %Inh [5, 11] | %Inh [6, 11] | %Inh [7, 11] | %Inh [8, 11] | %Inh [9, 11] | %Inh [10] | %Inh [1, 12] | %Inh [2, 12] | %Inh [3, 12] | %Inh [4, 12] | %Inh [5, 12] | %Inh [6, 12] | %Inh [7, 12] | %Inh [8, 12] | %Inh [9, 12] |
| --- | --- | --- | --- | --- | --- | --- | --- | --- | --- | --- | --- | --- | --- | --- | --- | --- | --- | --- | --- |
| Cc1cccc(-c2nc(Nc3ccc4[nH]ncc4c3)c3ccccc3n2)n1 [GW857175] | 4% | 8% | 13% | 39% | 8% | 29% | 0% | 0% | 44% | 35% | – | – | – | – | – | – | – | – | – |
| COc1ccc(CNC(=O)NC2CCN(c3ccnc(Nc4cc(OC)c(OC)c(OC)c4)n3)C2)cc1 (stereo not shown) [GSK1379748] | 0% | 0% | 0% | 35% | 0% | 32% | 17% | 16% | 28% | 48% | – | – | – | – | – | – | – | – | – |
| COc1cc2ncn(-c3cc(OCC4CCCO4)c(C(N)=O)s3)c2cc1OC (stereo not shown) [GSK204607] | 0% | 0% | 0% | 77% | 0% | 94.5% | 5% | 7% | 0% | 0% | – | – | – | – | – | – | – | – | – |
| COc1ccc(Nc2nccc(-c3cccc(NC(=O)c4cc5cc(F)ccc5[nH]4)c3)n2)cc1 [GSK1229782] | 3% | 13% | 14% | 72% | 3% | 50% | 22% | 17% | 0% | 25% | – | – | – | – | – | – | – | – | – |
| O=C1NC(=O)C(N2CCc3ccccc32)=C1c1ccccc1Cl [SB-373598] | 4% | 25% | 3% | 19% | 4% | 1% | 0% | 10% | 12% | 0% | – | – | – | – | – | – | – | – | – |
| O=c1cc(N2CCOCC2)nc2n(Cc3cccc(Cl)c3Cl)ccn12 [GSK2286295] | 1% | 7% | 1% | 42% | 56% | 19% | 0% | 6% | 6% | 0% | – | – | – | – | – | – | – | – | – |
| Cn1ccc2ncnc(Oc3cccc(C(=O)Nc4ccccc4)c3)c21 | 0% | 5% | 14% | 38% | 0% | 23% | 0% | 15% | 18% | 0% | – | – | – | – | – | – | – | – | – |
| Cc1cccc(-c2nc(Nc3ccncc3)c3ccccc3n2)n1 [GW855857] | 0% | 39% | 9% | 0% | 0% | 35% | 4% | 71% | 0% | 0% | – | – | – | – | – | – | – | – | – |
| CCCc1ccc(S(=O)(=O)NC2CCN(c3ccnc(Nc4ccc(F)cc4)n3)C2)cc1 (stereo not shown) [GSK1379715] | 0% | 15% | 16% | 3% | 0% | 0% | 0% | 0% | 10% | 0% | – | – | – | – | – | – | – | – | – |
| COC(=O)c1c(-c2ccccc2)c2cc(C(=O)O)ccc2c(=O)n1Cc1ccccc1 | 0% | 81% | 21% | 0% | 26% | 11% | 0% | 0% | 0% | 0% | – | – | – | – | – | – | – | – | – |
| CCn1c(-c2cccnc2O)nc2cnccc21 [SB-736715] | 0% | 0% | 5% | 6% | 0% | 0% | 0% | 0% | 21% | 0% | – | – | – | – | – | – | – | – | – |
| O=C(Nc1ccccc1)Nc1cccc(Oc2ccc3nccn3n2)c1 | 0% | 21% | 8% | 48% | 0% | 15% | 2% | 0% | 0% | 0% | – | – | – | – | – | – | – | – | – |
| COc1cc2ncnc(Nc3ccc4nc(-c5ccccc5)[nH]c4c3)c2cc1OC.Cl [GW282450] | 0% | 10% | 33% | 51% | 11% | 25% | 18% | 27% | 1% | 0% | – | – | – | – | – | – | – | – | – |
| Cc1cc(NCC(c2ccccc2)c2ccccc2)nc(NCc2ccc(C(F)(F)F)cc2)n1 [GW497681] | 0% | 18% | 0% | 22% | 0% | 9% | 0% | 9% | 0% | 0% | – | – | – | – | – | – | – | – | – |
| CC(C)(C)c1ccc(C(=O)Nc2cn3cc(-c4cccnc4)ccc3n2)cc1 | 0% | 0% | 14% | 34% | 33% | 9% | 27% | 26% | 0% | 17% | – | – | – | – | – | – | – | – | – |
| Cc1c(Cn2ccn3c(=O)cc(N4CCOCC4)nc23)cccc1C(F)(F)F [GSK2289044] | 3% | 5% | 8% | 3% | 34% | 5% | 9% | 10% | 0% | 0% | – | – | – | – | – | – | – | – | – |
| Cc1ccc(NC(=O)Nc2cc(C(C)(C)C)nn2-c2ccccc2)cc1 [GSK1014915] | 13% | 89% | 46% | 18% | 0% | 0% | 9% | 6% | 12% | 0% | – | – | – | – | – | – | – | – | – |
